Assay outcomes: PubChem BioAssay, University of Kansas High Throughput Screening Laboratory
In the library only some 3.6% were active in any assay of this set; here they are far more common.
mHTT-CaM PPI inh: mHTT-calmodulin interaction abrogation. AlphaScreen His-mHTT/GST-CaM binding, luminescence. inhibition, % at 15 µM. hit rate 3.6% among 190,000. AID 1671202
Pf apPOL block: Pf-apPOL DNA polymerase inhibition. Recombinant Pf-apPOL, molecular beacon fluorescence, 1.5 h. inhibition, % at 10 µM. hit rate 0.25% among 210,000. AID 1794808
Numbers stand for hits; . = inactive; / = no result given. No stated cut-off is given here; in the data, active means inhibition above about 50%; inactive means the rest.

SMILES	mHTT-CaM PPI inh	Pf apPOL block
CC1(C(=O)NC2CCCC2)CCC(=O)N1Cc1cccnc1 (configuration not stated)	.	.
Clc1ccc2c(c1)C1CC(c3cccs3)=NN1C1(CCCC1)O2 (configuration not stated)	78	.
O=C(Nc1ccc2c(c1)OCO2)C1CN(S(=O)(=O)C2CC2)CC12CCCCC2 (configuration not stated)	72.9	.
COc1ccc(/C=C2\C=C(c3ccccc3)N(c3ccc(O)cc3)C2=O)cc1	59	.
O=[N+]([O-])c1cccc(C2=CC(c3ccccc3F)n3ncnc3N2)c1 (configuration not stated)	.	.
O=C(c1cccc(Br)c1)n1cnc2ccccc21	.	.
Oc1ccc(Br)c2c1NC(c1ccc(Cl)cc1)C1CC=CC21 (configuration not stated)	100	.
CNc1nc(C)c([N+](=O)[O-])c(Nc2ccc(OC)cc2)n1	.	.
Cn1cc(CCNC(=O)C2CCCC2)c2cccnc21	.	.
O=C(NCc1[nH]nc2ccccc12)c1ccc(Cl)cc1	.	.
O=C(Nc1cc(Cl)cc(Cl)c1)c1ccc(F)c(S(=O)(=O)NC2CCCC2)c1	54.0	.
COCCC1CCN(C(=O)c2ccc(C(F)(F)F)cc2)CC1	.	.
O=C1OC(c2ccc(F)cc2)=N/C1=C/c1ccc2c(c1)OCO2	.	.
O=C(O)CC1Nc2ccccc2NC1=O (configuration not stated)	.	.
Cc1ccc(-c2cc(C(=O)Nc3nnc(C4CC4)s3)c3ccccc3n2)o1	.	.
CC(=O)Nc1ccc2c(c1)C1C=CCC1C(c1ccccc1F)N2 (configuration not stated)	73	.
O=C1Nc2ccccc2/C1=N\N1C(=O)C2C=CC=CC2C1=O (configuration not stated)	.	/
CSc1sc(C)cc1C1C(C#N)=C(N)N(c2ccccc2F)C2=C1C(=O)CCC2 (configuration not stated)	.	.
CC(=O)NC(c1ccccc1Cl)c1cc([N+](=O)[O-])c2cccnc2c1O (configuration not stated)	100	.
Cc1ccc(C)c(N2CCN(C(=O)c3cccc(-c4nccnc4N(C)C)c3)CC2)c1	.	.
COc1ccccc1NC(=O)c1cc2c(n1C)CCN(Cc1cccc(C)c1)C2	63.2	.
Cc1ccccc1CN1Cc2cccc3c2[C@H](C=CC3)CC1=O	100	.
COc1ccc(NC(=O)Nc2ccc(CC(=O)N3CCC(O)CC3)cc2)c(OC)c1	.	.
CCN(CC)c1ccc(CN2CCN(C)CC2)cc1	68	.
Cc1ccc(Nc2nc(-c3ccc(F)cc3)cs2)cc1Cl	64	.
SMILES	mHTT-CaM PPI inh	Pf apPOL block
COc1cc(OC)cc(C2=Cc3ccccc3C(CC(C)=O)N2c2ccc(-c3cncnc3)cc2)c1 (configuration not stated)	50.1	.
COc1ccc(OC)c(S(=O)(=O)N2CCC3(C2)C(=O)Nc2ccccc23)c1 (configuration not stated)	99	.
COc1ccc(CC(=O)Nc2c3c(nn2-c2ccc(OC)cc2)CSC3)cc1	.	.
CC(=O)N(C1=C(N2CCOCC2)C(=O)c2ccccc2C1=O)c1ccc(Cl)c(Cl)c1	96	.
COc1ccccc1CC(=O)N1CCCn2nc(-c3cccc(C)c3)cc2C1	.	.
O=C(NCCCSc1ccccc1F)c1ccc(Cl)cc1Cl	/	.
Cn1cc(CN2CCC(C(=O)NCc3ccco3)CC2)c2cc(Cl)ccc21	.	.
COc1ccccc1/C=C1\C(=O)Nc2ccc(F)cc21	.	.
CCc1ccc(NC(=O)N2CCCC(c3cccc(C(=O)NCCCOC)c3)C2)cc1 (configuration not stated)	.	.
COc1cccc(C(=O)Nc2c3c(nn2-c2cccc(C)c2)CSC3)c1	53	.
O=[N+]([O-])c1cccc(CNc2cccc(F)c2)c1	.	.
CN(CC(=O)Nc1ccccc1F)S(=O)(=O)c1ccc2[nH]c3c(c2c1)CCCC3	.	.
Cc1nc2cc(N3CC(C(=O)NCc4ccc(F)c(Cl)c4)CC3=O)ccc2o1 (configuration not stated)	.	.
O=C(CN1CCC(c2nc(-c3cccc(F)c3)no2)CC1)Nc1ccc(F)cc1Cl	.	.
CC(C)(C)C1CCC(OCC(O)CN2CCC(CN3C(=O)c4cccc5cccc(c45)C3=O)CC2)CC1 (configuration not stated)	100	.
Cc1ccc(C(=O)N2CCN(S(=O)(=O)c3ccc(C)cc3)C2c2ccc(N(C)C)cc2)cc1 (configuration not stated)	50.0	.
Cc1cc(Nc2ccc(C(N)=O)cc2)nc(-n2nc(C)cc2C)n1	94.9	.
Cn1cc(Br)c(C(=O)Nc2ccc(Br)cc2)n1	.	.
CCN1CCN(S(=O)(=O)c2ccc(Cl)c(C(F)(F)F)c2)CC1	.	.
COC(=O)C1OC(O)C(O)C(O)C1O (configuration not stated)	/	96
COc1ccc(C(=O)Nc2c3c(nn2-c2ccc(C)cc2C)CSC3)cc1	.	.
CC(C)CNC(=O)Cc1cn(C)c2ncccc12	.	.
COCCN(CCOC)S(=O)(=O)c1ccc(C(=O)Nc2nnc(C3CC3)o2)cc1	.	.
Cc1ccc(C)c(-c2nnc(NC(=O)c3cccc4ccccc34)o2)c1	.	.
COc1ccc(-c2ccc(/C=C3/C(=O)N(c4cccc(Cl)c4)N=C3C)o2)cc1[N+](=O)[O-]	.	.
SMILES	mHTT-CaM PPI inh	Pf apPOL block
COc1cccc(CNC(=O)c2c[nH]n3c(=O)c(Cc4ccc(C)cc4)c(C)nc23)c1	61	.
CCN(CC)CCNC1CCCc2c1[nH]c1ccc(C)cc21 (configuration not stated)	.	.
COc1ccc(Nc2nc(N)nc(CN3CCCCC3)n2)cc1	.	.
Cc1ccc([C@H]2C[C@@H](O)[C@H](n3cc(COC(=O)c4ccccc4)nn3)CN2Cc2cccs2)cc1	.	.
CC(C)(C)CC(C)(C)c1ccc(OCC(O)C[N+]2(C)CCCC2)cc1 (configuration not stated)	.	.
Cc1cc(C)cc(N=C2NC(=O)/C(=C/c3ccco3)S2)c1	79.0	.
O=C1C(=O)N(Cc2ccc(Cl)c(Cl)c2)c2ccc([N+](=O)[O-])cc21	91.0	.
O=C(CSc1ccccn1)c1ccc2c(c1)OCO2	.	.
CCSc1nnc2c(n1)OC(c1cn[nH]c1-c1ccccc1)Nc1ccccc1-2 (configuration not stated)	.	.
NC(=S)NN=C1c2ccccc2-c2ccccc21	55	/
COc1cc(OC)c(NC(=O)C2CCCN(c3nccc4sccc34)C2)cc1Cl (configuration not stated)	.	.
O=C(NC1CCCC1)N1CCC2(CC1)Nc1cc(F)ccc1-n1cccc12	.	.
COc1ccc(C2C(C(=O)Nc3cc(C)ccc3OC)CCC(=O)N2c2ccc(OC)cc2)cc1 (configuration not stated)	56	.
COc1ccccc1CCNC(=O)Cc1csc(NC(=O)c2ccc[nH]c2=O)n1	.	.
COc1ccccc1CC(=O)Nc1ccc(OC)c(OC)c1	.	.
COc1ccccc1C(=O)N1CCC(CCOc2ccccc2F)CC1	52.3	.
COc1ccc2c(c1)C1C=CCC1C(C(=O)O)N2 (configuration not stated)	100	.
CC(=O)Nc1ccc(NC(=O)CC2OCC3CCCCN3C2=O)cc1 (configuration not stated)	.	.
COc1cc(Cl)c(C)cc1NC(=O)CNC(=O)Cn1cnc2sc(C)cc2c1=O	.	.
O=C(Cn1nnc2ccccc21)c1ccc([N+](=O)[O-])cc1	.	.
N#CC1=C(N)C(C#N)(C#N)C(c2cccnc2)C2CCCC=C12 (configuration not stated)	.	.
Cc1sc2cc(C(=O)N3CCCCC3)[nH]c2c1CN1CCOCC1	.	.
COc1ccc(Cl)cc1C(=O)Nc1ccc2c(c1)OCCO2	.	.
